# This is part of a sample that, as a whole, favours compounds with a hit. Of some 79,000 tested, about 15% had one in any assay. Values without a mark were called inactive. Activity calls are given as the source filed them. Cut-off read from the data, not from the text of the source: active = growth inhibition above about 70%; inactive = the rest.
# Assays:
# [1] = NCI Yeast Anticancer Drug Screen. Data for the rad52 strain (AID 147);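 note: 0% = growth of vehicle-treated control cultures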; conditions: S. cerevisiae rad52 mutant growth inhibition, hits give high values
# In short: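 Read-out: growth inhibition versus vehicle-treated controls. Cells were a DNA repair-deficient yeast strain treated with compounds.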
# [2] = NCI Yeast Anticancer Drug Screen. Data for the wt1 strain (AID 149);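 note: 0% = growth of vehicle-treated wt1 cultures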; conditions: S. cerevisiae wt1 strain (SPY 50644) growth inhibition, hits give high values
# In short: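 Measured: growth of wt1 yeast under compound versus vehicle treatment, reported as inhibition.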
# [3] = NCI Yeast Anticancer Drug Screen. Data for the rad50EPP+ strain (AID 151);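 note: 0% = growth of vehicle-treated control cultures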; conditions: S. cerevisiae rad50 mutant strain, hits give high values
# In short: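 Growth inhibition read against vehicle controls in rad50EPP+ yeast, a strain altered in DNA damage repair, after compound exposure.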
# [4] = NCI Yeast Anticancer Drug Screen. Data for the mgt1 strain (AID 153); conditions: S. cerevisiae mgt1 mutant growth inhibition, hits give high values
# In short: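 mgt1 yeast grown with test compound; read-out is growth inhibition versus vehicle-treated cultures.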
# [5] = NCI Yeast Anticancer Drug Screen. Data for the rad50 strain (AID 155);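 note: 0% = growth of vehicle-only cultures of the same strain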; conditions: S. cerevisiae rad50 strain growth inhibition, hits give high values
# In short: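 Growth of the mutant yeast was measured after compound exposure and referenced to vehicle-treated cultures.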
# [6] = NCI Yeast Anticancer Drug Screen. Data for the mec2-1 strain (AID 157); conditions: S. cerevisiae mec2-1 strain, hits give high values
# In short: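 Yeast mec2-1 mutant treated with compound. Readout: growth inhibition vs vehicle controls.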
# [7] = NCI Yeast Anticancer Drug Screen. Data for the rad14 strain (AID 159);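 note: 0% = growth of vehicle-treated control cultures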; conditions: S. cerevisiae rad14 strain growth inhibition, hits give high values
# In short: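 Here, inhibition of yeast growth was measured after compound exposure, using a strain with a genetic defect in DNA damage repair and vehicle-treated cultures as the reference.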
# [8] = NCI Yeast Anticancer Drug Screen. Data for the sgs1 mgt1 strain (AID 161);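 note: 0% = growth of cultures given vehicle only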; conditions: S. cerevisiae sgs1 mgt1 strain, hits give high values
# In short: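 Test agents were incubated with a DNA-repair-mutant yeast strain. Growth was then read and compared against vehicle-treated controls.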
# [9] = NCI Yeast Anticancer Drug Screen. Data for the CLN2oe strain (AID 163);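 note: 0% = growth of vehicle-only control cultures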; conditions: S. cerevisiae CLN2oe strain, hits give high values
# In short: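 Read-out: yeast growth inhibition, expressed relative to vehicle-only controls. The strain bears an engineered cell-cycle alteration.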
# [10] = NCI Yeast Anticancer Drug Screen. Data for the cln2 rad14 strain (AID 165);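 note: 0% = growth equal to vehicle treated cultures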; conditions: S. cerevisiae cln2 rad14 strain, hits give high values
# In short: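 cln2 rad14 yeast strain; compound exposure; growth inhibition read vs vehicle controls.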
# [11] = NCI Yeast Anticancer Drug Screen. Data for the bub3 strain (AID 167); conditions: S. cerevisiae bub3 mutant strain, hits give high values
# In short: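 Whole-cell yeast assay. The mutant strain was incubated with compounds, and growth inhibition was determined by comparison with vehicle-treated cells.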
# [12] = NCI Yeast Anticancer Drug Screen. Data for the mlh1 strain (AID 171);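 note: 0% = growth of vehicle-treated control cultures of the same strain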; conditions: S. cerevisiae mlh1 strain growth inhibition, hits give high values
# In short: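 Read-out: growth inhibition versus vehicle controls. Strain: engineered yeast with a defined DNA repair or cell cycle defect, compound-treated.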
# [13] = NCI Yeast Anticancer Drug Screen. Data for the sgs1 strain (AID 173);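 note: 0% = growth of vehicle-only control cultures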; conditions: S. cerevisiae sgs1 mutant, hits give high values
# In short: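 Read-out: yeast growth inhibition relative to vehicle controls, following compound exposure of a strain with a defined DNA repair/cell cycle alteration.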
# [14] = NCI Yeast Anticancer Drug Screen. Data for the mlh1 rad18 strain (AID 175); conditions: S. cerevisiae mlh1 rad18 strain growth inhibition, hits give high values
# In short: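 Yeast w/ defined DNA-repair lesions; compound exposure; growth vs vehicle controls → % inhibition.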
# [15] = NCI Yeast Anticancer Drug Screen. Data for the rad18 strain (AID 177); conditions: S. cerevisiae rad18 mutant growth inhibition, hits give high values
# In short: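 Readout: growth inhibition vs vehicle controls. Cells: genetically altered yeast strain, DNA repair defect.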
# [16] = NCI Yeast Anticancer Drug Screen. Data for the wt2 strain (AID 169);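 note: 0% = growth of vehicle-treated yeast cultures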; conditions: S. cerevisiae wt2 strain growth inhibition, hits give high values
# In short: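 Read-out: growth inhibition versus vehicle-treated control cultures after compound exposure of the yeast strain.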
# [17] = at 5.0 µM (retest, dose inferred, filed as 0.5)
# [18] = at 50.0 µM (retest, dose inferred, filed as 5.0)
compound,measurement,setting,value
O=C1c2ccccc2C(=O)c2cc(CCl)ccc21,growth inhibition,[1]; at 1.2 µM,4%
same,growth inhibition,[1]; at 3.7 µM,12%
same,growth inhibition,[1]; at 11.0 µM,17%
same,growth inhibition,[1]; at 33.0 µM,21%
same,growth inhibition,[1]; at 100.0 µM,20%
same,growth inhibition,[2]; at 1.2 µM,1%
same,growth inhibition,[2]; at 3.7 µM,6%
same,growth inhibition,[2]; at 11.0 µM,3%
same,growth inhibition,[2]; at 33.0 µM,7%
same,growth inhibition,[2]; at 100.0 µM,10%
same,growth inhibition,[3]; at 1.2 µM,27%
same,growth inhibition,[3]; at 3.7 µM,47%
same,growth inhibition,[3]; at 11.0 µM,64%
same,growth inhibition,[3]; at 33.0 µM,69%
same,growth inhibition,[3]; at 100.0 µM,68%
same,growth inhibition,[4]; at 1.2 µM,-1%
same,growth inhibition,[4]; at 3.7 µM,2%
same,growth inhibition,[4]; at 11.0 µM,7%
same,growth inhibition,[4]; at 33.0 µM,10%
same,growth inhibition,[4]; at 100.0 µM,12%
same,growth inhibition,[5]; at 1.2 µM,2%
same,growth inhibition,[5]; at 3.7 µM,6%
same,growth inhibition,[5]; [17],20%
same,growth inhibition,[5]; at 11.0 µM,12%
same,growth inhibition,[5]; at 33.0 µM,13%
same,growth inhibition,[5]; [18],32%
same,growth inhibition,[5]; at 50.0 µM,25%
same,growth inhibition,[5]; at 100.0 µM,14%
same,growth inhibition,[6]; at 1.2 µM,2%
same,growth inhibition,[6]; at 3.7 µM,7%
same,growth inhibition,[6]; [17],12%
same,growth inhibition,[6]; at 11.0 µM,17%
same,growth inhibition,[6]; at 33.0 µM,20%
same,growth inhibition,[6]; [18],38%
same,growth inhibition,[6]; at 50.0 µM,24.4%
same,growth inhibition,[6]; at 100.0 µM,16%
same,growth inhibition,[7]; at 1.2 µM,2%
same,growth inhibition,[7]; at 3.7 µM,4%
same,growth inhibition,[7]; at 11.0 µM,7%
same,growth inhibition,[7]; at 33.0 µM,8%
same,growth inhibition,[7]; at 100.0 µM,13%
same,growth inhibition,[8]; [17],15%
same,growth inhibition,[8]; [18],30%
same,growth inhibition,[8]; at 50.0 µM,46.2%
same,growth inhibition,[9]; at 1.2 µM,-1%
same,growth inhibition,[9]; at 3.7 µM,-5%
same,growth inhibition,[9]; at 11.0 µM,8%
same,growth inhibition,[9]; at 33.0 µM,5%
same,growth inhibition,[9]; at 100.0 µM,2%
same,growth inhibition,[10]; [17],4%
same,growth inhibition,[10]; [18],18%
same,growth inhibition,[10]; at 50.0 µM,28%
same,growth inhibition,[11]; at 1.2 µM,5%
same,growth inhibition,[11]; at 3.7 µM,11%
same,growth inhibition,[11]; [17],39%
same,growth inhibition,[11]; at 11.0 µM,19%
same,growth inhibition,[11]; at 33.0 µM,25%
same,growth inhibition,[11]; [18],56%
same,growth inhibition,[11]; at 50.0 µM,58.8%
same,growth inhibition,[11]; at 100.0 µM,22%
same,growth inhibition,[12]; at 1.2 µM,3%
same,growth inhibition,[12]; at 3.7 µM,3%
same,growth inhibition,[12]; at 11.0 µM,6%
same,growth inhibition,[12]; at 33.0 µM,9%
same,growth inhibition,[12]; at 100.0 µM,10%
same,growth inhibition,[13]; at 1.2 µM,2%
same,growth inhibition,[13]; at 3.7 µM,2%
same,growth inhibition,[13]; at 11.0 µM,7%
same,growth inhibition,[13]; at 33.0 µM,11%
same,growth inhibition,[13]; at 100.0 µM,14%
same,growth inhibition,[14]; [17],29%
same,growth inhibition,[14]; [18],51%
same,growth inhibition,[14]; at 50.0 µM,31.2%
same,growth inhibition,[15]; at 1.2 µM,9%
same,growth inhibition,[15]; at 3.7 µM,22%
same,growth inhibition,[15]; at 11.0 µM,39%
same,growth inhibition,[15]; at 33.0 µM,46%
same,growth inhibition,[15]; at 100.0 µM,53%
O=C(CSC(=S)N1CCCCC1)Nc1nc2c(s1)CCCC2,growth inhibition,[1]; at 1.2 µM,1%
same,growth inhibition,[1]; at 3.7 µM,6%
same,growth inhibition,[1]; at 11.0 µM,6%
same,growth inhibition,[1]; at 33.0 µM,41%
same,growth inhibition,[1]; at 100.0 µM,79% (active)
same,growth inhibition,[2]; at 1.2 µM,-9%
same,growth inhibition,[2]; at 3.7 µM,-11%
same,growth inhibition,[2]; at 11.0 µM,-13%
same,growth inhibition,[2]; at 33.0 µM,3%
same,growth inhibition,[2]; at 100.0 µM,79% (active)
same,growth inhibition,[3]; at 1.2 µM,21%
same,growth inhibition,[3]; at 3.7 µM,31%
same,growth inhibition,[3]; at 11.0 µM,38%
same,growth inhibition,[3]; at 33.0 µM,40%
same,growth inhibition,[3]; at 100.0 µM,41%
same,growth inhibition,[4]; at 1.2 µM,-8%
same,growth inhibition,[4]; at 3.7 µM,-7%
same,growth inhibition,[4]; at 11.0 µM,-16%
same,growth inhibition,[4]; at 33.0 µM,17%
same,growth inhibition,[4]; at 100.0 µM,85% (active)
same,growth inhibition,[5]; at 1.2 µM,-11%
same,growth inhibition,[5]; at 3.7 µM,-2%
same,growth inhibition,[5]; [17],31%
same,growth inhibition,[5]; at 11.0 µM,-16%
same,growth inhibition,[5]; at 33.0 µM,26%
same,growth inhibition,[5]; [18],68%
same,growth inhibition,[5]; at 50.0 µM,74.3% (active)
same,growth inhibition,[5]; at 100.0 µM,83% (active)
same,growth inhibition,[6]; at 1.2 µM,7%
same,growth inhibition,[6]; at 3.7 µM,-9%
same,growth inhibition,[6]; [17],-4%
same,growth inhibition,[6]; at 11.0 µM,1%
same,growth inhibition,[6]; at 33.0 µM,1%
same,growth inhibition,[6]; [18],45%
same,growth inhibition,[6]; at 50.0 µM,56.6%
same,growth inhibition,[6]; at 100.0 µM,79% (active)
same,growth inhibition,[7]; at 1.2 µM,-9%
same,growth inhibition,[7]; at 3.7 µM,-14%
same,growth inhibition,[7]; at 11.0 µM,-6%
same,growth inhibition,[7]; at 33.0 µM,11%
same,growth inhibition,[7]; at 100.0 µM,73% (active)
same,growth inhibition,[8]; [17],17%
same,growth inhibition,[8]; [18],87% (active)
same,growth inhibition,[8]; at 50.0 µM,86% (active)
same,growth inhibition,[9]; at 1.2 µM,3%
same,growth inhibition,[9]; at 3.7 µM,-6%
same,growth inhibition,[9]; at 11.0 µM,-14%
same,growth inhibition,[9]; at 33.0 µM,0%
same,growth inhibition,[9]; at 100.0 µM,61%
same,growth inhibition,[11]; at 1.2 µM,5%
same,growth inhibition,[11]; at 3.7 µM,-8%
same,growth inhibition,[11]; [17],45%
same,growth inhibition,[11]; at 11.0 µM,-4%
same,growth inhibition,[11]; at 33.0 µM,80% (active)
same,growth inhibition,[11]; [18],92% (active)
same,growth inhibition,[11]; at 50.0 µM,86.5% (active)
same,growth inhibition,[11]; at 100.0 µM,85% (active)
same,growth inhibition,[16]; at 1.2 µM,-7%
same,growth inhibition,[16]; at 3.7 µM,-3%
same,growth inhibition,[16]; at 11.0 µM,-2%
same,growth inhibition,[16]; at 33.0 µM,22%
same,growth inhibition,[16]; at 100.0 µM,88% (active)
same,growth inhibition,[12]; at 1.2 µM,24%
same,growth inhibition,[12]; at 3.7 µM,19%
same,growth inhibition,[12]; at 11.0 µM,14%
same,growth inhibition,[12]; at 33.0 µM,43%
same,growth inhibition,[12]; at 100.0 µM,84% (active)
same,growth inhibition,[13]; at 1.2 µM,22%
same,growth inhibition,[13]; at 3.7 µM,20%
same,growth inhibition,[13]; at 11.0 µM,15%
same,growth inhibition,[13]; at 33.0 µM,52%
same,growth inhibition,[13]; at 100.0 µM,92% (active)
same,growth inhibition,[14]; [17],16%
same,growth inhibition,[14]; [18],53%
same,growth inhibition,[14]; at 50.0 µM,78.6% (active)
same,growth inhibition,[15]; at 1.2 µM,27%
same,growth inhibition,[15]; at 3.7 µM,19%
same,growth inhibition,[15]; at 11.0 µM,25%
same,growth inhibition,[15]; at 33.0 µM,23%
same,growth inhibition,[15]; at 100.0 µM,76% (active)

# From PubChem BioAssay (NCI)
